Rows were chosen to be rich in hits. Some 7.7% of all compounds tested hit in one or more screens of this group.
HCMV antiviral: human cytomegalovirus inhibition; HFF cells, HCMV-luciferase reporter, 72 h; stronger effect = lower value; activity change, negative = inhibition, % at 57.5 µM; 410,000 compounds, 4.5% hits; AID 1259415; in the data active = activity change below about -60%; inconclusive = no clear call, values can overlap the other calls; inactive = above about -39%
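Screen run at 2 compound doses on HFFs infected with reporter HCMV, MOI 1 PFU/cell. Luciferase activity from cell lysates at 72 h post infection gave inhibition relative to buffer-only and Salinomycin wells.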
FBPA Giardia inh: blocks Giardia fructose-bisphosphate aldolase activity. 290,000 compounds, 0.71% hits. Potency, µM (series often up to 59.6 µM), usual class: inhibitors. A8B2U2. purified Giardia FBPA. AID 2451; note: nearly all actives have a fitted effect of over 55% in size
Target sequence (A8B2U2 whole entry, looked up): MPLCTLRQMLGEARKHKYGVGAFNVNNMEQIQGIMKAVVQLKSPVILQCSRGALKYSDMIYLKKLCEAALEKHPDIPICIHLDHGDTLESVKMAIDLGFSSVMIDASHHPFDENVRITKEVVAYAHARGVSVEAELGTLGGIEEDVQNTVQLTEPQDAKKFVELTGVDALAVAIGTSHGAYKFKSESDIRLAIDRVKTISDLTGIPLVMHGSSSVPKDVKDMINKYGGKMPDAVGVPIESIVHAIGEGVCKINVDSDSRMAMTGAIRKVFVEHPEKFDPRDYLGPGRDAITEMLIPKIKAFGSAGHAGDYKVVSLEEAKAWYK
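40 nM FBPA preincubated 10 min at RT with compound (up to 57.5 uM final), then substrate plus GAPDH/TPI/NAD/arsenate coupling and diaphorase/resazurin added. Fluorescence read after 20 min at RT, 525/598 nm.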
RE007 growth inh: less growth of the S. pombe RE007 Vpr strain | S. pombe RE007 Vpr strain, BacTiter-Glo ATP luminescence, 24 h | Potency, µM (titrated, usually from 92.2 µM), most hits filed as inhibitors | 360,000 compounds, 0.21% hits; active = well fitted falling curve with a large enough effect; inconclusive = small, poorly fitted or top-dose-only effect; inactive = no such curve, though single readings can be large or run the other way; note: nearly all actives have a fitted effect of over 50% in size
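Fission yeast RE007 carrying one integrated HIV-1 vpr copy, seeded at OD 0.01 in PMG+AL medium with 23 nL pinned compound. Grown 24 h at 30 degrees; viability read by BacTiter-Glo luminescence after 5 min.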
Tb PYK inh: inhibitors of Trypanosoma brucei pyruvate kinase; AID 624173; Q57TT1; 410,000 compounds, 0.12% hits; Potency, µM (top dose mostly 76.8 µM), usual class: inhibitors; TbPYK enzyme, Kinase-Glo Plus ATP luminescence, 45 min; note: nearly all actives have a fitted effect of over 50% in size
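TbPYK + substrate in 50 mM TEA pH 7.2, 100 mM KCl, 10 mM MgCl2, 0.05% BSA, 0.01% Tween-20; cpd pinned; ADP 130 uM final; 45 min RT; Kinase-Glo Plus 10 min; luminescence endpoint.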
FMDV inh: foot and mouth disease virus antiviral activity. 410,000 compounds, 1.2% hits. Potency, µM (series often up to 57.9 µM), actives largely listed as inhibitors. AID 1159524. FMDV antiviral cell-based qHTS; calls by dose curve; tested in HEK293T cells; note: read-out not given here; nearly all actives have a fitted effect of over 45% in size
Sm TGR inh: blocks Schistosoma mansoni thioredoxin glutathione reductase | purified TGR, DTNB reduction, TNB absorbance 405 nm | Potency, µM (series often up to 114 µM), hits mostly inhibitors | 360,000 compounds, 3% hits | Q962Y6; note: nearly all actives have a fitted effect of over 60% in size
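TGR 20 nM + NADPH 100 uM (dispensed conc.), cpd preinc 15 min RT; start with NADPH (500 uM addition) then DTNB (15 mM addition). Kinetic TNB absorbance, 405 nm filter. Four-parameter Hill fit across titration.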
A number is an active result; [ ] = remark or other dose. Unless noted, calls come from the whole dose curve; as a rule, active = well fitted curve in the direction sought with a large enough effect; inconclusive = small, poorly fitted or top-dose-only effect, or another doubt; inactive = no such curve, though single readings can be large; an effect the other way counts as inactive or inconclusive.

Results for CCNC(=O)CC1C(=O)N(c2ccc(F)cc2)C(=O)N1CCOC (stereo unspecified) ?
HCMV antiviral: inactive; Tb PYK inh: inactive; FMDV inh: inactive; Sm TGR inh: inactive

Results for COc1cccc(N2CCN(C(=O)Cn3c(-c4cccs4)cc4ccccc43)CC2)c1 ?
HCMV antiviral: inactive; Tb PYK inh: inactive; FMDV inh: inactive; Sm TGR inh: inactive

How did Cc1ccc(C(=O)NCCN(C)C)c(C)c1 do in these assays?
HCMV antiviral: inactive; FBPA Giardia inh: inactive; RE007 growth inh: inactive; Tb PYK inh: inactive; FMDV inh: inactive; Sm TGR inh: inactive

Results for CCOc1ccc(NC(=S)NC(=O)c2ccco2)cc1 ?
HCMV antiviral: inactive; FBPA Giardia inh: inactive; RE007 growth inh: inactive; Tb PYK inh: inactive; FMDV inh: inactive; Sm TGR inh: 13µM

What do the screens show for `COc1ccccc1C(=O)Nc1ccc(C(=O)OCc2cc(=O)n3nc(C4CC4)sc3n2)cc1`?
HCMV antiviral: inactive; Tb PYK inh: inactive; FMDV inh: inactive; Sm TGR inh: inactive

Results for COc1ccc(C(=O)Nc2ccc(O)c3c(=O)cc(-c4cccc(Cl)c4)oc23)cc1 ?
HCMV antiviral: inconclusive; FBPA Giardia inh: inactive; RE007 growth inh: inactive; Tb PYK inh: inactive; FMDV inh: inconclusive; Sm TGR inh: inactive

Results for O=C1NC(=O)N(c2ccccc2)C(=O)/C1=C/C=C/c1ccco1 ?
HCMV antiviral: -100; FBPA Giardia inh: inactive; RE007 growth inh: inactive; Tb PYK inh: inconclusive; FMDV inh: inconclusive; Sm TGR inh: 10µM

Results for Cc1ccc(-n2c(=O)[nH]c3c(C(N)=O)nc(-c4ccc(C)o4)nc32)cc1 ?
HCMV antiviral: inactive; FBPA Giardia inh: inactive; RE007 growth inh: inactive; Tb PYK inh: inactive; FMDV inh: inactive; Sm TGR inh: 32µM

What do the screens show for `CC1(C)C(=O)C=CC(=O)C(C)(C)C(=O)C=CC(=O)C(C)(C)C2=CC=C(O2)C(C)(C)C(=O)C=CC1=O`?
HCMV antiviral: inactive; RE007 growth inh: inactive; Tb PYK inh: inactive; FMDV inh: 7.9µM

Results for c1ccc(-c2nc(N3CCOCC3)c3ccccc3n2)nc1 ?
HCMV antiviral: inconclusive; FBPA Giardia inh: inactive; RE007 growth inh: inactive; Tb PYK inh: inactive; FMDV inh: inactive; Sm TGR inh: inactive

How did COC(=O)c1ccc2nc(-c3ccco3)c(Cc3ccsc3)n2c1 do in these assays?
HCMV antiviral: inactive

What do the screens show for `Cc1ccc[n+](/C(C(=S)NCc2ccco2)=C(/[O-])c2ccccc2Cl)c1`?
HCMV antiviral: inactive; FBPA Giardia inh: inconclusive; RE007 growth inh: inactive; Tb PYK inh: inactive; FMDV inh: inactive; Sm TGR inh: 31.6µM

What do the screens show for `Cc1ccc(N2C(=O)[C@@H]3C(c4ccc(F)cc4)=NO[C@@H]3C2=O)cc1`?
HCMV antiviral: inactive; FBPA Giardia inh: inactive; RE007 growth inh: inactive; Tb PYK inh: inactive; FMDV inh: inactive; Sm TGR inh: inactive

What do the screens show for `CCOC(=O)N1CCN(CCC(=O)c2ccc(Cl)cc2)CC1`?
HCMV antiviral: inactive; FBPA Giardia inh: inactive; RE007 growth inh: 31.6µM; Tb PYK inh: inactive; FMDV inh: inconclusive; Sm TGR inh: inactive

How did O=[N+]([O-])c1ccc(N2CCN(Cc3ccc4c(c3)OCO4)CC2)nc1 do in these assays?
HCMV antiviral: inactive; FBPA Giardia inh: inactive; RE007 growth inh: inconclusive; Tb PYK inh: inactive; FMDV inh: inconclusive; Sm TGR inh: inactive

Results for Cc1ccc(C)c(N2CCN(C(=O)Cn3ncc4c(=O)oc5ccccc5c43)CC2)c1 ?
HCMV antiviral: inactive; Tb PYK inh: inactive; FMDV inh: inactive; Sm TGR inh: 8.9µM

How did COC(=O)c1ccc(S(=O)(=O)NCc2ccco2)n1C do in these assays?
HCMV antiviral: inactive; FBPA Giardia inh: inactive; RE007 growth inh: inactive; Tb PYK inh: inactive; FMDV inh: inactive; Sm TGR inh: 35µM

How did O=C(CCC(=O)N(CC(=O)NC1CCCCC1)c1ccc2c(c1)OCCO2)Nc1ccccn1 do in these assays?
FBPA Giardia inh: inactive; Sm TGR inh: inactive

Results for O=C(Oc1c(CN2CCOCC2)cc(Cl)c2cccnc12)c1ccc(F)cc1 ?
HCMV antiviral: -96.5; FBPA Giardia inh: inconclusive; RE007 growth inh: inactive; Tb PYK inh: inactive; FMDV inh: inactive; Sm TGR inh: inactive

Results for CCN(CC)C(=O)CSc1nc(-c2ccccc2)cc(-c2ccc(OC)cc2)c1C#N ?
HCMV antiviral: -64.7; Tb PYK inh: inactive; FMDV inh: inactive; Sm TGR inh: inactive

How did Cc1nc(N2CCOCC2)c2nc(-c3ccccc3)n(C(C)CN(C)C)c2n1 (stereo unspecified) do in these assays?
FBPA Giardia inh: inactive

What do the screens show for `Cc1nc2ccccc2cc1OCc1ccccc1`?
HCMV antiviral: -93; FBPA Giardia inh: inactive; RE007 growth inh: inactive; Tb PYK inh: inactive; FMDV inh: inactive; Sm TGR inh: inactive

What do the screens show for `Cc1ccc(C(=O)N/C(=C/c2ccco2)C(=O)NCC2CCCO2)cc1` (stereo unspecified)?
HCMV antiviral: inactive; FBPA Giardia inh: inactive; RE007 growth inh: inactive; Tb PYK inh: inactive; FMDV inh: inactive; Sm TGR inh: inactive

What do the screens show for `COc1ccc(CCNC(=O)c2ccc(Cn3c(=O)c4ccccc4n(Cc4cccc(Cl)c4)c3=O)cc2)cc1OC`?
HCMV antiviral: inactive; Tb PYK inh: inactive; FMDV inh: inactive; Sm TGR inh: inactive

How did CCCCN1CC(COCc2ccccc2)Oc2cccc(Oc3ccc(SC)c(C)c3)c2S1(=O)=O (stereo unspecified) do in these assays?
HCMV antiviral: -80

What do the screens show for `c1ccc(-c2nc(N3CCOCC3)sc2-c2ccccc2)cc1`?
HCMV antiviral: inactive; FBPA Giardia inh: inactive; RE007 growth inh: inactive; Tb PYK inh: inactive; FMDV inh: inactive; Sm TGR inh: inactive

What do the screens show for `COc1ccc(NC(=O)CCc2c(C)nn(-c3ccc(N4CCCC4)nn3)c2C)cc1Cl`?
HCMV antiviral: inactive; Tb PYK inh: inactive; FMDV inh: inactive; Sm TGR inh: inactive

Results for Cc1ccc(CNc2nc(-c3ccco3)nn2C(=O)c2ccccc2[N+](=O)[O-])cc1 ?
HCMV antiviral: inactive; Tb PYK inh: inactive; FMDV inh: inactive; Sm TGR inh: inactive

How did CCCCn1c(-c2csc(C(C)C)c2)n[nH]c1=S do in these assays?
HCMV antiviral: inactive; FBPA Giardia inh: inactive; RE007 growth inh: inactive; Tb PYK inh: inconclusive; FMDV inh: inactive; Sm TGR inh: inactive

Results for CN(C)c1ccc(-c2csc(C(C)(O)c3ccc(F)c(F)c3)n2)cc1 (stereo unspecified) ?
HCMV antiviral: -64; RE007 growth inh: inactive[18.4 µM]; Tb PYK inh: inactive; FMDV inh: inactive

Results for O=S1(=O)N[C@@H](Cc2ccccc2)COc2cc(NC3CC3)ccc21 ?
HCMV antiviral: inactive

How did Cc1ccc(N2C(=O)NC(=O)/C(=C\C=C\c3ccco3)C2=O)cc1C do in these assays?
HCMV antiviral: -102; FBPA Giardia inh: inactive; RE007 growth inh: inactive; Tb PYK inh: inactive; FMDV inh: inconclusive; Sm TGR inh: 25µM

Screening data: PubChem BioAssay, National Center for Advancing Translational Sciences (NCATS)
